In the OligoGym collection:

These sequences were tested against RCSD1 (assay: pooled miR-30 sensor sort-seq; sequence = guide strand). Details: shRNA.
Further: reference of the scale not given here.

Row | Sequence | sensor-assay potency score (higher = more potent)
1 | TTGAAAAGTTGTCTCTAGGGTT | -0.0262
2 | TATCTCTTCTAGTCCAGTGTTT | -0.522
3 | TTGAGAACCGTAAACACTTTAG | -0.662
4 | TTGTTGTTGAACCAAGTCCATC | -1.65
5 | TTTGAGAACCGTAAACACTTTA | -0.421
6 | TACAACTGTTGCTGCTACCTGC | 0.0449
7 | TAACTGATATTTGAGAACCGTA | -1.05
8 | TTTGATACAATTTAGGGTCTTC | 0.305
9 | TTCCTTAGCACCGTTCTGCTGA | 0.0396
10 | TAGCCTTTTCCATCTCTGCTTC | -0.0691
11 | TAGAACATTAAAAAGGAACTTT | 0.0564
12 | TTAAAAAGGAACTTTACCCAAG | -0.456

The sequences below were run against RDH5 in the same assay as above. Details: shRNA.

Row | Sequence | sensor-assay potency score (higher = more potent)
13 | TAGGTCCGGGTCACAGATCAGG | -1.62
14 | TTTCTCCAGACTCTCCAGGTTG | -1.05
15 | TCGGAAGCCTCTCTGGTCCAGC | -1.15
16 | TGCATTTTCAGGTACTTGGTGA | 0.187
17 | ATGAGCTACATCCCGCCTCAGG | -1.65
18 | TTCCTTAACGTGCATCTCCACC | -0.947
19 | TGTGTTCACATTCAGCACCCGC | -1.07
20 | AAAATGAGCTACATCCCGCCTC | -0.19
21 | ATCAGTGATATCCAACAGGGTG | -0.912
22 | TCAGTGATATCCAACAGGGTGG | -0.32
23 | TTTCAGGTACTTGGTGAGGAAG | -1.78
24 | TTAACGTGCATCTCCACCCACT | -0.757
